Most compounds without a hit are left out; they make up all but 4.1% or so of the library.
DAX1 inh-1: blocks DAX1 repression of SF-1 activated StAR promoter; HEK293T StAR-luciferase reporter, SF-1/DAX-1 repression relief; inhibition, % at 6.8 µM; actives 1.1% (n = 370,000);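 active means inhibition above the mean over all tested compounds plus 3 SD, cut at about 3.6% in these data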;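 further: 0% = DAX-1 cells with DMSO and 100% = cells lacking DAX-1 with DMSO; higher inhibition means more luminescence from relief of DAX-1 repression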
ssDAF12 agonist: S. stercoralis DAF-12 activation, primary screen; HEK293 ssDAF-12/GRIP1 lit1-tk-luc reporter, luminescence; % of 3 µM dafachronic acid response; activation, % at 6.8 µM; actives 1% (n = 370,000);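 active means activation above the mean over all tested compounds plus 3 SD, cut at about 0.9% in these data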;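 further: 0% = DMSO-only wells and 100% = 3 µM delta7-dafachronic acid wells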
hgDAF12 agonist: hgDAF-12 agonism, primary luciferase screen. activation, % at 6.8 µM. HEK293 GAL4-hgDAF12 UAS-luciferase reporter, agonist luminescence; normalized to butyrate control. actives 1.8% (n = 370,000);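 active means activation above a cutoff set at the mean of all screened compounds plus 3 SD, cut at about 10% in these data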;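 further: 0% = DMSO wells and 100% = sodium butyrate wells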
DAX1 inh-2: inhibits human nuclear receptor DAX1 | P51843 | HEK293 Gal4-DAX1 luciferase reporter, luminescence | inhibition, % at 6.75 µM | actives 0.99% (n = 340,000) | AID 504766;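 active means inhibition above the mean over all tested compounds plus 3 SD, cut at about 4.2% in these data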;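 further: 0% = DAX1-transfected cells with DMSO and 100% = empty-vector control cells with DMSO; inhibition shows as a rise in luminescence from relieved DAX1 repression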
Target sequence (P51843 207-470 limits assumed): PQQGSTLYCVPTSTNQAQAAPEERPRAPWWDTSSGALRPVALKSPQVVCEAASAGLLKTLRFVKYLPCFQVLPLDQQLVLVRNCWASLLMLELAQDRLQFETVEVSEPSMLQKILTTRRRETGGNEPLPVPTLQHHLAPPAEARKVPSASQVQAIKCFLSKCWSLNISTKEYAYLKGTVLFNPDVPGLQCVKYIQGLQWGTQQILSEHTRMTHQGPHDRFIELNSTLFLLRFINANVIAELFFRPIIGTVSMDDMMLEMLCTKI
hcDAF-12 act: activates DAF-12 receptor from parasite H. contortus | actives 1.4% (n = 370,000) | HEK293 hcDAF-12 lit1-tk-luc reporter, luminescence; 0% DMSO, 100% Δ7-dafachronic acid | activation, % at 6.8 µM;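 active means activation above the mean of all tested compounds plus 3 SD, cut at about 5.5% in these data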;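 further: 100% = response to 3 µM Δ7-dafachronic acid high control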
DAX1 conf: NR0B1 (human) inhibition, confirmation; shares compounds with DAX1 inh-1; HEK293T StAR-promoter luciferase reporter, SF-1/DAX-1 repression; inhibition, % at 6.8 µM; actives 87% (n = 2,400); AID 652134;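 active means inhibition above the average of every tested compound plus 3 SD, cut at about 3.8% in these data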;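 further: 0% = DAX-1 cells with DMSO and 100% = no DAX-1 control cells with DMSO; active compounds raise luminescence by relieving repression of the StAR reporter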
SF1 AF2mut Luc: nonselective inhibitor or artifact in SF-1 mutant DAX1 counter-screen; actives 78% (n = 2,400); HEK293 StAR-luciferase, SF-1 AF2 mutant, luminescence; inhibition, % at 6.8 µM; AID 652136; shares compounds with DAX1 inh-1;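 active means inhibition above the mean of all tested compounds plus 3 SD, cut at about 3% in these data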;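 further: 0% = DAX-1 transfected cells with DMSO and 100% = cells without DAX-1 with DMSO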
* hit, by the source's call.

`CCOC(=O)c1c(C)[nH]c(C(=O)N2CCC(C(=O)OCC)CC2)c1C` gave DAX1 inh-1 1.1, ssDAF12 agonist -1.2, hgDAF12 agonist -2.1, DAX1 inh-2 -0.1 and hcDAF-12 act -1.5.
For Cc1ccc(CONC(=O)c2ccc(C)cc2)cc1 the results were DAX1 inh-1 5.9*, ssDAF12 agonist 0.9, hgDAF12 agonist 8.8, DAX1 inh-2 2.9, hcDAF-12 act 0.5, DAX1 conf 5.9* and SF1 AF2mut Luc 3.5*.
Screening O=C(NCCC1=CCCCC1)c1ccc([N+](=O)[O-])cc1 returned DAX1 inh-1 4.6*, ssDAF12 agonist -0.6, hgDAF12 agonist 13.0*, DAX1 inh-2 2.6, hcDAF-12 act 4.9, DAX1 conf 13.2* and SF1 AF2mut Luc 7.2*.
`Cc1ccc(NC(=O)COc2ccc3c(c2)CCC3)nc1` gave DAX1 inh-1 5.1*, ssDAF12 agonist -0.2, hgDAF12 agonist 10.6*, DAX1 inh-2 3.5, hcDAF-12 act 0.2, DAX1 conf 8.4* and SF1 AF2mut Luc 3.5*.
O=C(N/N=C/c1ccc2cccnc2c1)c1ccco1 was read as DAX1 inh-1 5.0*, ssDAF12 agonist -0.5, hgDAF12 agonist 12.3*, DAX1 inh-2 0.8, hcDAF-12 act 3.3, DAX1 conf 13.7* and SF1 AF2mut Luc 7.2*.
O=C(Nc1ccc(Cl)cc1-c1nc2ccccc2s1)c1ccco1 was read as DAX1 inh-2 -0.3.
CCOc1cccc2cc(-c3csc(NC(=O)CCC(=O)NCCN4CCCCC4C)n3)c(=O)oc12 (stereo unspecified) was read as DAX1 inh-1 6.5*, ssDAF12 agonist 0.7, hgDAF12 agonist 23.4*, DAX1 inh-2 2.6, hcDAF-12 act 5.4, DAX1 conf 13.8* and SF1 AF2mut Luc 7.0*.
Screening O=C(COC(=O)c1ccc(O)cc1O)c1ccc(Cl)cc1 returned DAX1 inh-1 5.8*, ssDAF12 agonist -0.9, hgDAF12 agonist 5.7, DAX1 inh-2 0.8, hcDAF-12 act 2.4, DAX1 conf 5.4* and SF1 AF2mut Luc 2.7.
Screening O=C(CSc1nnc(-c2ccccc2F)o1)N1CCNC1=O returned DAX1 inh-1 7.7*, ssDAF12 agonist -0.3, hgDAF12 agonist 9.7, DAX1 inh-2 1.2, hcDAF-12 act 5.5, DAX1 conf 11.4* and SF1 AF2mut Luc 6.8*.
Screening Cc1ccc2nc(NCCc3ccc(Cl)cc3)c3nncn3c2c1 returned DAX1 inh-1 0.0, ssDAF12 agonist -1.1, hgDAF12 agonist 0.5, DAX1 inh-2 1.5 and hcDAF-12 act 0.1.
CC(C)(C)OC(=O)N1CCC(N[C@@H](Cc2ccccc2)C(=O)NCCc2c[nH]c3ccccc23)(C(=O)NC2CCCCC2)CC1 was read as ssDAF12 agonist -2.4, hgDAF12 agonist -2.8 and hcDAF-12 act 0.7.
`O=C(N/N=C/c1c[nH]c2ccccc12)c1cc(-c2ccccc2)n[nH]1` gave DAX1 inh-1 -0.3, ssDAF12 agonist 0.1, hgDAF12 agonist 1.9, DAX1 inh-2 0.9 and hcDAF-12 act 1.3.
For CN(C)S(=O)(=O)c1cccc(C(=O)N/N=C\c2ccccc2[N+](=O)[O-])c1 the results were DAX1 inh-1 6.9*, ssDAF12 agonist 0.6, hgDAF12 agonist 11.4*, hcDAF-12 act 3.5, DAX1 conf 11.6* and SF1 AF2mut Luc 9.7*.
`CCNC(=O)C1CCCN(C(=O)c2cccc(C(F)(F)F)c2)CC1` (stereo unspecified) gave DAX1 inh-1 -0.3, ssDAF12 agonist -0.9, hgDAF12 agonist 2.5 and hcDAF-12 act 1.3.
For O=C(CC1CCCC1)N1CC[C@H]2[C@H](CCCN2Cc2ccc(F)cc2)C1 the results were DAX1 inh-1 -0.6, ssDAF12 agonist -1.6, hgDAF12 agonist 3.0 and hcDAF-12 act -0.3.
O=C(Nc1nc(Cc2ccccc2)c(-c2ccccc2)n1Cc1ccccc1)c1ccccc1 was read as DAX1 inh-1 0.6, ssDAF12 agonist -1.3, hgDAF12 agonist -0.5 and hcDAF-12 act -0.3.
